Measurements published in ChEMBL document CHEMBL3988442, “University of Dundee, Small-Polar-MMV Screening Library” (2021).
In all, about 38,000 compounds went through this assay and about 1,200 (3.2%) showed an effect of 50% or more. The median lay at about -58%. The sample as a whole holds a higher share of strong results than the screen did.

Test system: Plasmodium falciparum
Assay: Calibr Malaria Delayed Death Assay SOP
Type: functional, organism-based
Design: scale not given: in the data most compounds retested in dose-response had high values
Settings: concentration 4.99e-06 (unit not given; other assays of the set use mol/L)

In order of falling “Percent Effect” value:
1. CCN1CCCN(S(=O)(=O)c2cc3ccccc3o2)CC1  83.88%
2. O=S1(=O)c2ccccc2OCC2(CCN(CCO)CC2)CN1CC1CC1  76.86%
3. CCc1ccccc1OCCN(C)C(=O)CN1CCCC1  75.23%
4. COC[C@H](C)Nc1cc(C)c2ccc(SC)cc2n1  74.39%
5. CCCN(C)CC1CCN(c2ccc(Br)c(C)n2)C1 (stereo not given)  72.9%
6. CCCNCc1ccc(-c2cc(N)nc3[nH]ccc23)cc1  71.86%
7. CN(C)c1ncc(CNC(=O)Nc2ccc(C(F)(F)F)cc2)n1C  68.14%
8. CCC(CO)N(Cc1ccsc1)Cc1cccc(O)c1 (stereo not given)  67.4%
9. N#Cc1cc(C#N)c(SCC(=O)Nc2ccc(F)cc2)nc1N  66.77%
10. COc1c(CNC2CCCc3ccccc32)c(C(C)C)nn1C (stereo not given)  63.84%
11. O=C(NC1CCNCC1)C1(N2CCCCC2)Cc2ccccc2C1  62.66%
12. COc1ccc(CN2CCC3(CC2)CN(c2ccccn2)CCO3)cc1.O=C(O)C(F)(F)F.O=C(O)C(F)(F)F  60.62%
13. COc1c(CNCCc2c[nH]c3cc(F)ccc23)c(C(C)C)nn1C  59.46%
14. COc1c(CNC2CCc3cc(F)ccc32)c(C(C)C)nn1C (stereo not given)  57.77%
15. COc1ncccc1CN1CCC2(CC1)CN(c1ccccn1)CCO2.O=C(O)C(F)(F)F.O=C(O)C(F)(F)F.O=C(O)C(F)(F)F  55.38%
16. CC(C)CC(C)NCc1cccnc1N1CCN(c2ccccn2)CC1 (stereo not given)  55.01%
17. CN1CC2(CCN(CC3CC3)CC2)COc2ccccc2S1(=O)=O.O=C(O)C(F)(F)F  52.41%
18. CCCC(C)NCc1cccnc1N1CCN(c2ccccn2)CC1 (stereo not given)  51.12%
19. CC(NCCCN1CCCC1=O)c1cc(Br)ccc1O (stereo not given)  50.26%
20. CN(C)[C@H]1CCCCN(Cc2ccccc2Cn2cccn2)C1  49.71%
21. COc1c(CNCCc2c[nH]c3cc(F)ccc23)c(C)nn1C  49.69%
22. Fc1ccc(CN2CCC3(CC2)CN(c2ccccn2)CCO3)cc1.O=C(O)C(F)(F)F.O=C(O)C(F)(F)F  46.67%
23. CC(NCCCN1CCCC1=O)c1cc(Br)ccc1F (stereo not given)  40.27%
24. O=C(NC1CCNC1)C1(N2CCCCC2)Cc2ccccc2C1 (stereo not given)  33.42%
25. COc1c(CNC2CCc3ccccc32)c(C)nn1C (stereo not given)  30.71%
26. COc1c(CNC2CCc3cc(F)ccc32)c(C)nn1C.Cl (stereo not given)  26.33%
27. CCC(CO)N(CC=C(C)C)Cc1ccsc1 (stereo not given)  20.66%
28. CSc1ccc2c(C)cc(N[C@@H](C)CO)nc2c1  13.21%
29. N#Cc1cc(C#N)c(SCCC(=O)Nc2ccc(F)cc2)nc1N  10.11%
30. OC1(CNc2ccc(F)cc2)CCNCC1  9.673%
31. Cn1c(N)c2c(=O)n(C)c(-c3ccc(Cl)cc3Cl)cc2c(C#N)c1=O  5.212%
32. CC(C)(C)c1oc(C(N)=O)cc1CN1CCCCC(N)C1 (stereo not given)  3.928%
33. CC(C)NCc1cccnc1N1CCN(c2ccccn2)CC1  3.171%
34. CC(C(=O)Nc1sccc1C(N)=O)N(C)CCOc1ccccc1 (stereo not given)  2.405%
35. CS(=O)(=O)N1CCN(C(=O)c2cc(-c3ccc(Br)s3)n[nH]2)CC1  2.289%
36. CCc1ccccc1OCCN(C)C(=O)CCN1CCCCO1  2.137%
37. CC(C)c1nn(C)c(N(C)C)c1CNC1CCc2cc(F)ccc21.Cl (stereo not given)  -3.129%
38. O=C(NCCc1ccncc1)c1cccc(S(=O)(=O)NC2CCOC2)c1 (stereo not given)  -7.029%
39. COCCN1CCC2(CC1)COc1ccccc1S(=O)(=O)N(C)C2  -7.731%
40. Nc1cc(-c2cc(O)cc(C(=O)O)c2)c2cc[nH]c2n1  -8.693%
41. COC(=O)c1cnn(-c2cc(Oc3cccc(C)c3)ncn2)c1N  -10.04%
42. COCCN1CCCC(c2nccnc2Nc2nc(C)cs2)C1 (stereo not given)  -10.08%
43. Cc1cc(C(=O)N2CCC3(C2)CN(c2ccsc2)C(=O)CN3C)[nH]n1.O=C(O)C(F)(F)F (stereo not given)  -16.33%
44. CCn1cc(NS(=O)(=O)c2ccc(Br)s2)c(C(=O)NCC(C)C)n1  -19.45%
45. CCC(C)NC(=O)NCCC(=O)N1CCN(c2ccccn2)CC1 (stereo not given)  -19.73%
46. CCN1CC2(CCN(C(=O)N(C)C)CC2)COc2ccccc2S1(=O)=O  -20.19%
47. COCC1CN(C(=O)Cc2cccs2)Cc2nnn(CC3CC3)c21 (stereo not given)  -20.67%
48. COc1c(CNC2CCOc3ccccc32)c(C(C)C)nn1C (stereo not given)  -23.6%
49. COc1cccc(CC(=O)N2CC[C@@H]3CN(C)S(=O)(=O)[C@@H]3CC2)c1  -25.41%
50. CC1=C(c2ccc(C)cc2)S(=O)(=O)N=C1N1CCc2ccccc21  -28.82%
51. O=S(=O)(c1cc2ccccc2o1)N1CCCC1  -30.68%
52. CN(C)c1ncc(CNC(=O)Nc2ccccc2F)n1C  -31.3%
53. CN1CC2(CCN(C(=O)C3CCC3)CC2)COc2ccccc2S1(=O)=O  -31.54%
54. CCC(=O)N1CCC2(CC1)COc1ccccc1S(=O)(=O)N(C)C2  -32.01%
55. CCCN1CCC2(CC1)COc1ccccc1S(=O)(=O)N(CC1CC1)C2.O=C(O)C(F)(F)F  -32.31%
56. COCC(=O)N1CCCN(Cc2cc(C(C)C)no2)CC1  -33.31%
57. CC(NC(=O)NCCCN1CCCC1=O)c1ccc(Cl)s1 (stereo not given)  -33.34%
58. Nc1cc(-c2ccc(C(=O)O)cc2O)c2cc[nH]c2n1  -36.07%
59. COc1ccc(NC(=O)N(CCO)Cc2ccsc2)cc1  -36.74%
60. CN(C)C(=O)CN1CCC2(CC1)COc1ccccc1S(=O)(=O)N(C)C2.O=C(O)C(F)(F)F  -44.68%
61. CN1C(=O)C2(CCN(c3nccc4occc34)CC2)c2ccccc21  -46.41%
62. c1ccc(Cc2n[nH]c(C3CCOC3)n2)cc1 (stereo not given)  -53.42%
63. O=c1[nH][nH]cc1-c1ccnc(NCCc2ccc(F)cc2)n1  -53.75%
64. N#CCCN(Cc1ccccn1)C(=O)c1cccc(CN2CCCC2)c1  -57.26%
65. CCN(C)CC1CCN(c2ncc(Br)cn2)C1 (stereo not given)  -58.14%
66. COc1cccc(CNc2nc(N3CCOCC3)ns2)c1OC  -58.35%
67. CC(C)c1cc(-c2cnn(C)c2C2CC2)c(C#N)c(N)n1  -61.18%
68. O=C(CCn1ccccc1=O)N1CCCC(COc2ccc(F)cc2)C1 (stereo not given)  -62.32%
69. COc1c(CNCCc2c[nH]c3ccccc23)c(C)nn1C  -66.3%
70. COc1ccc(CN2CCC3(CC2)CC(c2cccnc2)CO3)cc1.O=C(O)C(F)(F)F.O=C(O)C(F)(F)F (stereo not given)  -68.03%
71. CC(OCC(F)(F)F)C(=O)N1CCOCC1 (stereo not given)  -69.84%
72. CCC1CN(C(=O)c2ccccc2C(C)=O)CCN1C(C)C (stereo not given)  -70.36%
73. O=C(O)C(F)(F)F.O=C(O)C(F)(F)F.c1ccc(CN2CCC3(CC2)CN(c2ccccn2)CCO3)nc1  -71.36%
74. Cc1c(C(=O)NCC(C)(C)S(C)(=O)=O)cccc1-c1ccccn1  -72.33%
75. CCCN(C)CC1CCN(c2ncc(Br)cn2)C1 (stereo not given)  -74.37%
76. COC(=O)CN(C)Cc1cc(Br)cs1  -75.79%
77. N#Cc1cc(C#N)c(SCC(=O)NCc2ccc(F)cc2)nc1N  -76.83%
78. CCn1nc(C)c2ccn(CC(=O)NC(C)C)c(=O)c21  -79.05%
79. CCC(CO)N(Cc1ccc(C(=O)O)cc1)Cc1ccsc1 (stereo not given)  -80.76%
80. O=C(c1ncccn1)N1C[C@@H]2COC[C@]2(COc2cccnc2)C1  -80.86%
81. CCCn1nccc1C(=O)Nc1nc(C)c(C)s1  -95.22%
82. CCc1ccccc1OCCN(C)C(=O)CCN1CCCO1  -98.11%
83. CCn1ncnc1C(C)Nc1cc(C)c2ccc(SC)cc2n1 (stereo not given)  -98.68%
84. COCC(=O)N1CCC2(CC1)CN(c1ccccn1)CCO2.O=C(O)C(F)(F)F  -99.25%
85. O=C1NCCCC[C@@H]1NC(=O)C1(N2CCCCC2)Cc2ccccc2C1  -107.8%
86. Cc1cc(C)cc(C(=O)NCCS(=O)(=O)N2CCSCC2)c1  -110.6%
87. CC(=O)N1CCO[C@@H]2CN(Cc3ccccc3Cl)C[C@@H]2C1.O=C(O)C(F)(F)F  -110.8%
88. CN(C)c1ncc(CNC(=O)Nc2ccccc2C(F)(F)F)n1C  -113.2%
89. O=C(CC(SC1CCCCC1)C(=O)O)c1ccc(Br)cc1 (stereo not given)  -115.9%
90. CCC1CN(C(=O)c2ccc(O)c(C)c2)CCN1C(C)C (stereo not given)  -125.9%
91. CC(=O)NCC(=O)N1CCCC(C(=O)c2ccc(C(C)(C)C)cc2)C1 (stereo not given)  -127.3%
92. CCC(CC)C(=O)NCCC(=O)N1CCN(c2ccccn2)CC1  -127.9%
93. O=C(NCC1(O)CCSC1)c1cccc(-n2cccn2)c1 (stereo not given)  -128.5%
94. CN(C)c1ccc(C(=O)N2CCCC2c2cnn(C)c2)cn1 (stereo not given)  -130.6%
95. CC(=O)N1CCCN(S(=O)(=O)c2cc3ccccc3o2)CC1  -136.3%
96. CCn1ccc(-c2nnc(SCC(=O)NCC(C)C)n2CC)n1  -143.1%
97. CN1CCC2(CC1)OC(C(=O)NCc1cccnc1)Cn1ccnc12 (stereo not given)  -146%
98. CC(C)C(=O)NCCC(=O)N1CCN(c2ccccn2)CC1  -182.3%
99. CN1Cc2c(C(=O)NC3CCCCC3)ncn2-c2ccccc2S1(=O)=O.O=C(O)C(F)(F)F  -186.4%
100. Cn1ccnc1CN1CCC2(CC1)CN(c1ccccn1)CCO2.O=C(O)C(F)(F)F.O=C(O)C(F)(F)F  -263.3%
